Laboratory results reported in PubChem BioAssay (Tox21).
Inconclusive results are not listed. The source made the active and inactive calls. Unless noted, the call rests on the fitted dose curve; in most records, active means well fitted curve in the direction sought with a large enough effect in the repeat runs; inconclusive means weak or mixed curves; inactive means no such curve, though single readings can be large; an effect the other way counts as inactive or inconclusive.

Columns and labels:
[1] = qHTS assay to identify small molecule HDAC inhibitors (AID 1259364); further: top concentration of the series differs between compounds; nearly all actives have a fitted effect of over 45% in size
Outline: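 Luminescence read after 30 min room-temperature HDAC-Glo incubation measures cellular class I/II HDAC activity. Compounds were applied for 2 hr at 37 C to HCT-116 wild-type cells seeded the day before.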

[2] = qHTS assay to identify small molecule HDAC inhibitors - cell viability counter screen (AID 1259365); further: series mostly up to about 92 µM; nearly all actives have a fitted effect of over 50% in size
Outline: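 Following a 2hr exposure of overnight-plated wild-type HCT-116 cells to DMSO-delivered compounds, CellTiter-Glo was added and luminescence recorded after 30min at room temperature.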

[3] = qHTS assay to identify small molecule agonists of the sonic hedgehog signaling (Shh) pathway - cell viability counter screen (AID 1259366); further: nearly all actives have a fitted effect of over 50% in size
Outline: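 After a 4hr attachment at 37C, NIH/3T3 cells bearing an integrated Gli1-driven luciferase reporter were dosed with compounds. Treatment lasted 24hr, with the final hour including CellTiter-Fluor for a fluorescence viability measurement.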

[4] = qHTS assay to identify small molecule antagonists of the sonic hedgehog signaling (Shh) pathway - cell viability counter screen (AID 1259367); further: nearly all actives have a fitted effect of over 55% in size
Outline: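 Tox21 library chemicals were tested on a Gli1-Luc NIH/3T3 clone (2,000 cells/well) stimulated by conditioned medium; viability was quantified as fluorescence from CellTiter-Fluor reagent added at 23 hr.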

[5] = qHTS assay to identify small molecule agonists of the sonic hedgehog signaling (Shh) pathway (AID 1259368; calls by dose curve;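 further: NIH/3T3-derived 3T3Gli1-Luc cells carrying a stable Gli1-driven firefly luciferase reporter; series mostly up to about 92 µM; nearly all actives have a fitted effect of over 15% in size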)
Outline: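 Luminescence was read after 30 min at room temperature with luciferase reagent. Before that, 3T3Gli1-Luc cells (NIH/3T3 clone, stable Gli1-Luc reporter; 2,000/well) were exposed to compounds for 24 hr at 37C, 5% CO2, compounds being added 4 hr post-plating.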

[6] = qHTS assay to identify small molecule antagonists of the sonic hedgehog signaling (Shh) pathway (AID 1259369; calls by dose curve; further: nearly all actives have a fitted effect of over 45% in size)
Outline: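 Antagonist mode: compound added to 3T3 Gli1-Luc cells followed by conditioned-medium stimulation, 24 h at 37 C, 5% CO2. Inhibition taken as loss of Gli1-driven luciferase luminescence.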

[7] = biological target: Estrogen receptor beta (Homo sapiens) (UniProt Q92731); assay: qHTS assay to identify small molecule agonists of the estrogen receptor beta (ER-beta) signaling pathway (AID 1259377; active means well fitted activation curve with a large enough effect in the signal ratio in the repeat runs, not every such curve was filed as active; the % refers to the signal ratio)
Chain of Estrogen receptor beta (Homo sapiens) (Q92731 whole entry, looked up): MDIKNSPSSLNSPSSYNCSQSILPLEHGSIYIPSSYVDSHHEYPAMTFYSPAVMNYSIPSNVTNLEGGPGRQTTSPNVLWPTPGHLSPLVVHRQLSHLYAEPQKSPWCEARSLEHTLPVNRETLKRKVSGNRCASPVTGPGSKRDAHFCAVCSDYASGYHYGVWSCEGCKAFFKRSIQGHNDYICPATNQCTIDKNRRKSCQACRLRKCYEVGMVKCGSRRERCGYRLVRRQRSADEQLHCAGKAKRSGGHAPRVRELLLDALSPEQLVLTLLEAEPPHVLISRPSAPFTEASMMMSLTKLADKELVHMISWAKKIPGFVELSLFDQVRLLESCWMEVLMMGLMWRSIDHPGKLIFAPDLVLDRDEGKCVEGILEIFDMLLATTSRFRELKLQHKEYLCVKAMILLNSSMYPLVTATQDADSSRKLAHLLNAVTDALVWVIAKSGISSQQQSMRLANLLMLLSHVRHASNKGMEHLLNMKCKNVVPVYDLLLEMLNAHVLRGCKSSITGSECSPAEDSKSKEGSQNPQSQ
Outline: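 In HEK293T cells bearing a UAS-beta-lactamase reporter under ER-beta control, DMSO-delivered compounds were incubated for 16 hr at 37C. Activity was detected as fluorescence 2 hours after LiveBLAzer B/G FRET substrate addition.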

[8] = biological target: Estrogen receptor beta (Homo sapiens) (UniProt Q92731); assay: qHTS assay to identify small molecule antagonists of the estrogen receptor beta (ER-beta) signaling pathway (AID 1259378; active means well fitted inhibition curve with a large enough effect in the signal ratio in the repeat runs, not every such curve was filed as active; the % refers to the signal ratio)
Outline: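 ER-beta-UAS-bla HEK293T cells in 2% charcoal-stripped FBS medium treated with compound plus 1nM final 17-beta-estradiol for 16 hr at 37C. Beta-lactamase reporter read by FRET substrate fluorescence after 2 hours at room temperature.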

[9] = qHTS assay to identify small molecule agonists of the androgen receptor (AR) signaling pathway in the presence of an antagonist - cell viability counter screen (AID 1259379);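 further: MDA-kb2 human breast cancer cells carrying an MMTV luciferase reporter; series mostly up to about 92 µM; nearly all actives have a fitted effect of over 25% in size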
Outline: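 Cytotoxicity counter-screen run in the same wells as the nilutamide-challenged (3.0 µM final) AR agonist assay in MDA-kb2 cells. Compounds tested at 15 concentrations for 16 h, 37 °C without CO2; CellTiter-Fluor fluorescence read.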

[10] = qHTS assay to identify small molecule agonists of the estrogen receptor beta (ER-beta) signaling pathway - cell viability counter screen (AID 1259380); further: nearly all actives have a fitted effect of over 30% in size
Outline: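 Cell viability counter screen: CellTiter-Glo luminescence (30 min, room temperature) measured in the same wells as the beta-lactamase readout, after 16 hr compound exposure at 37C of ER-beta-bla HEK293T cells in 2% charcoal-stripped FBS medium.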

[11] = qHTS assay to identify small molecule antagonists of the estrogen receptor beta (ER-beta) signaling pathway - cell viability counter screen (AID 1259382); further: series mostly up to about 92 µM; nearly all actives have a fitted effect of over 55% in size
Outline: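 Cytotoxicity was measured in the same wells by CellTiter-Glo luminescence after 30 min at room temperature. Cells were ER-beta-bla HEK293T in charcoal-stripped serum, given compound together with 1 nM E2 and incubated 16 h at 37C.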

[12] = qHTS assay to identify small molecule agonists or antagonists of the thyroid stimulating hormone receptor (TSHR) signaling pathway - wild type cell line counter screen (AID 1259384; calls by dose curve)
Outline: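 Wild-type Hek293 cells, 800/well, 18 h at 37C, then compound with Ro20-1724 for 30 min RT. cAMP by HTRF (cAMP-d2/anti-cAMP cryptate), 1 h RT, fluorescence read. 15 concentrations, triplicates.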

[13] = biological target: Thyrotropin receptor (Homo sapiens) (UniProt P16473); assay: qHTS assay to identify small molecule antagonists of the thyroid stimulating hormone receptor (TSHR) signaling pathway (AID 1259385; calls by dose curve; further: nearly all actives have a fitted effect of over 20% in size)
Chain of Thyrotropin receptor (Homo sapiens) (P16473 whole entry, looked up): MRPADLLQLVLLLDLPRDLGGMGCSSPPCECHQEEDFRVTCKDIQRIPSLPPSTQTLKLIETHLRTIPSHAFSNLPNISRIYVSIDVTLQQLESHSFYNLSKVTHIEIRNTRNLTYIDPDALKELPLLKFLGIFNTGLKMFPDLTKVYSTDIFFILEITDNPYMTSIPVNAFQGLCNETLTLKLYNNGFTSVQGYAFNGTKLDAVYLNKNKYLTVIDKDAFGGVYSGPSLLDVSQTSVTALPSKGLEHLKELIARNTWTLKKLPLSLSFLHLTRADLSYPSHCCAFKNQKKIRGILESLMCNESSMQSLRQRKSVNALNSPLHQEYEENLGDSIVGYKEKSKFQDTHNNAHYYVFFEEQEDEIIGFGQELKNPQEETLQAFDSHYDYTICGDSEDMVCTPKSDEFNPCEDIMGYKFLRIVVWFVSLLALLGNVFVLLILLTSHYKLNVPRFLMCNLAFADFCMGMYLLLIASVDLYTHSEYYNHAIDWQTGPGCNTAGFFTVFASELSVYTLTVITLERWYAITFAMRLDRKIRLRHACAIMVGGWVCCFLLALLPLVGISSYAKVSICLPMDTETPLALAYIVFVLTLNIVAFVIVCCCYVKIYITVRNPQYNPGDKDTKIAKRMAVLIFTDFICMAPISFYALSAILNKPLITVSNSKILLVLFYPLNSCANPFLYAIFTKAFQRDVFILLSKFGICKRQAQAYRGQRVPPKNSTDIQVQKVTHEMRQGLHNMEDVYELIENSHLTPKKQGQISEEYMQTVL
Outline: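 TSHR-HEK293 cells (800/well) plated 18 h, then compounds with Ro20-1724 and TSH at 1.5 ng/mL final, 30 min at room temperature. cAMP quantified by HTRF (cAMP-d2/anti-cAMP-cryptate, 1 h); 15 concentrations in triplicate.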

[14] = qHTS assay to identify small molecule agonists of the estrogen receptor alpha (ER-alpha) signaling pathway in the presence of an antagonist - cell viability counter screen (AID 1259386); further: series mostly up to about 92 µM; nearly all actives have a fitted effect of over 30% in size
Outline: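 Compounds tested at 15 concentrations for 22 h at 37C alongside 10.0nM (final) ICI-182,780 antagonist, in VM7Luc4E2 cells grown in phenol red-free, charcoal-stripped medium. Viability read by CellTiter-Fluor fluorescence after 1 h reagent incubation.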

[15] = biological target: Progesterone receptor (Homo sapiens) (UniProt P06401); assay: qHTS assay to identify small molecule agonists of the progesterone receptor (PR) signaling pathway (AID 1346784; calls by dose curve; further: nearly all actives have a fitted effect of over 30% in size)
Chain of Progesterone receptor (Homo sapiens) (P06401 whole entry, looked up): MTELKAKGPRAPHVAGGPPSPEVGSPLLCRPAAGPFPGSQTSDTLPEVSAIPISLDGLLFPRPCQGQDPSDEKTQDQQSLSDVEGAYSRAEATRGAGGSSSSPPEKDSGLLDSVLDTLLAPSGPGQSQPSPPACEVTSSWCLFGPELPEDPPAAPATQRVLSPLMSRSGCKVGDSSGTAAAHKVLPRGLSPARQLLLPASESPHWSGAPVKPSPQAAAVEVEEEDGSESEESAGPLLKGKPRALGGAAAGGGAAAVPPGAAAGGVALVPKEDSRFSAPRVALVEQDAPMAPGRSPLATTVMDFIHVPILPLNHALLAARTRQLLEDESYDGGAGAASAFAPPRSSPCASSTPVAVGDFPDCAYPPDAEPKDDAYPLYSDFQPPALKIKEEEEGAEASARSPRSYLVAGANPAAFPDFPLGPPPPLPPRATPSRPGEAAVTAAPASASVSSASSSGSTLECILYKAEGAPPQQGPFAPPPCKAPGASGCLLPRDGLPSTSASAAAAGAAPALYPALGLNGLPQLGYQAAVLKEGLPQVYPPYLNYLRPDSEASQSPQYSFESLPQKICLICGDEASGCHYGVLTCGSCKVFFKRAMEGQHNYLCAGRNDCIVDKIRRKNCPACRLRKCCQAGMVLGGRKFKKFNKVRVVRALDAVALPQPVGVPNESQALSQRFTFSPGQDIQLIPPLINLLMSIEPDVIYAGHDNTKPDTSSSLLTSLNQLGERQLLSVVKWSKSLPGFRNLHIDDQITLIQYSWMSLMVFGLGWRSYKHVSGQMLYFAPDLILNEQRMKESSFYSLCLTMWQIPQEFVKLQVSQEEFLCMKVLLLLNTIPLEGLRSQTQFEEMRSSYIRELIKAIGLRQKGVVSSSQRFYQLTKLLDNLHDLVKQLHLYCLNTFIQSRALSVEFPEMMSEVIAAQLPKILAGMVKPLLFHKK
Outline: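 Using charcoal-stripped serum (2%) to limit endogenous steroids, PR-UAS-bla HEK 293T cells received compounds for 16 hr at 37C after 6 hr plating; beta-lactamase FRET fluorescence was recorded following 2 hr substrate loading at room temperature.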

[16] = biological target: Progesterone receptor (Homo sapiens) (UniProt P06401); assay: qHTS assay to identify small molecule antagonists of the progesterone receptor (PR) signaling pathway (AID 1346795; active means well fitted inhibition curve with a large enough effect in the signal ratio in the repeat runs, not every such curve was filed as active; the % refers to the signal ratio)
Outline: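 Inhibition of R5020-induced (1 nM final) beta-lactamase reporter signal in PR-UAS-bla HEK293T cells was scored by FRET fluorescence after overnight (16 hr) compound treatment.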

[17] = qHTS assay to identify small molecule antagonists of the progesterone receptor (PR) signaling pathway - cell viability counter screen (AID 1346798); further: series mostly up to about 92 µM; nearly all actives have a fitted effect of over 50% in size
Outline: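 ATP content as viability readout: CellTiter-Glo luminescence, 30 min room temperature, in PR-UAS-bla HEK293T cells after 16 hr compound/R5020 treatment at 37C and 5% CO2.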

[18] = qHTS assay to identify small molecule agonists of the progesterone receptor (PR) signaling pathway - cell viability counter screen (AID 1346799; calls by dose curve; further: nearly all actives have a fitted effect of over 45% in size)
Outline: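 Cytotoxicity in PR-bla HEK293T cells: 16 h compound, 37C; CellTiter-Glo added post-FRET read; luminescence after 30 min RT.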

[19] = biological target: Androgen receptor (Homo sapiens) (UniProt P10275); assay: qHTS assay to identify small molecule agonists of the androgen receptor (AR) signaling pathway in the presence of an antagonist (AID 1259381; calls by dose curve; further: nearly all actives have a fitted effect of over 15% in size)
Chain of Androgen receptor (Homo sapiens) (P10275 whole entry, looked up): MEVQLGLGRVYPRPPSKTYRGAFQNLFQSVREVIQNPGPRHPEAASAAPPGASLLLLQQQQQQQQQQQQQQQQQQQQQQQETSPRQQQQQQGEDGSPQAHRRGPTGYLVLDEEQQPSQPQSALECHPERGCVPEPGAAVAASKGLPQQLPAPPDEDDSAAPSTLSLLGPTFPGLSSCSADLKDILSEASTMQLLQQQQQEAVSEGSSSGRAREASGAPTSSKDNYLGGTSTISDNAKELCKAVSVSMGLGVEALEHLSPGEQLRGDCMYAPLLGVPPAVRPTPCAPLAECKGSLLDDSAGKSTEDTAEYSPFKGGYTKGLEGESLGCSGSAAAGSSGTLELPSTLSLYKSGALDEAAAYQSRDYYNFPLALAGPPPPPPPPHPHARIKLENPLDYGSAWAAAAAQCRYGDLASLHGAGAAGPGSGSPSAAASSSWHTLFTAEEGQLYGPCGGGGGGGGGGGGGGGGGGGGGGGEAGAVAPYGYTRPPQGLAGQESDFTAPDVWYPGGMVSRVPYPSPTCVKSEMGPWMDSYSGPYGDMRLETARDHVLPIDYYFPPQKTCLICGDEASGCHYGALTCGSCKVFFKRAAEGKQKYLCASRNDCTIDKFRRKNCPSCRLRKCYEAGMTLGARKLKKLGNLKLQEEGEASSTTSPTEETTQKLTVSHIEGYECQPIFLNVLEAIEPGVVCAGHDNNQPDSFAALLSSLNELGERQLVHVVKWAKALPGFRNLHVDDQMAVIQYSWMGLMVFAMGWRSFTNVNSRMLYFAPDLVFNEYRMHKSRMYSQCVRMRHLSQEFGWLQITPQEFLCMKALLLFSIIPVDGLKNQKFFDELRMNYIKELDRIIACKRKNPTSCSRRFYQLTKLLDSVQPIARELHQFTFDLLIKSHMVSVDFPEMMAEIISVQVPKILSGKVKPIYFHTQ
Outline: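 Agonist-mode confirmation run against 3.0 uM final nilutamide: compounds titrated at 15 concentrations onto MDA-kb2 MMTV-luciferase reporter cells. Luminescence measured with ONE-Glo following 16 hr incubation, 37C, 0% CO2.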

[20] = biological target: Estrogen receptor (Homo sapiens) (UniProt P03372); assay: qHTS assay to identify small molecule agonists of the estrogen receptor alpha (ER-alpha) signaling pathway in the presence of an antagonist (AID 1259383; calls by dose curve; further: top concentration of the series differs between compounds; nearly all actives have a fitted effect of over 15% in size)
Chain of Estrogen receptor (Homo sapiens) (P03372 whole entry, looked up): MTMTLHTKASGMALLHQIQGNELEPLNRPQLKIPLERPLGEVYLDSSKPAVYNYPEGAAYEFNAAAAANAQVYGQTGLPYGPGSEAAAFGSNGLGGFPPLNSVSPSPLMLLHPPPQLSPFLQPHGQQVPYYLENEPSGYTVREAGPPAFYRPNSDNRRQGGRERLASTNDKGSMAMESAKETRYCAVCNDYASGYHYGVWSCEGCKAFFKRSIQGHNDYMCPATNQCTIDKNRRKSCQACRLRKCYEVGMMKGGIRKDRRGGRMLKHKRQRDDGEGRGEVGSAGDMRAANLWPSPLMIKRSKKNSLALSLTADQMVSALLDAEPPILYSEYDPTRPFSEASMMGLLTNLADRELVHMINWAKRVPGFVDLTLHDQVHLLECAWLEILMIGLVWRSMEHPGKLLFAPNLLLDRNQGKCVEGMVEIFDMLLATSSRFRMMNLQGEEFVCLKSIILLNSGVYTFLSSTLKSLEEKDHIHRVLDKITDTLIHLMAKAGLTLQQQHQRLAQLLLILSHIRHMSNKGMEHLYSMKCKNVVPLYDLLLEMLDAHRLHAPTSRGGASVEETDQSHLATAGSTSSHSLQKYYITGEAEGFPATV
Outline: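 Agonist-mode confirmation run in the presence of 10.0nM (final) ICI-182,780 antagonist. The reporter was ERE-driven luciferase in VM7Luc4E2 cells, grown in charcoal-stripped serum. Cells were exposed to 15-concentration compound series for 22hr, then ONE-Glo luminescence was read.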

Measured: Potency

Cc1ccnc(N)c1
inactive: [1] | [2] | [3] | [4] | [5] | [6] | [7] | [8] | [9] | [10] | [11] | [12] | [13] | [14] | [15] | [16] | [17] | [18]

CC(=O)c1cc(C)oc1C
inactive: [1] | [2] | [3] | [4] | [5] | [6] | [8] | [9] | [10] | [19] | [11] | [14] | [15] | [16] | [18]

CC(C)=CCC/C(C)=C/COC=O
inactive: [1] | [2] | [3] | [4] | [5] | [6] | [7] | [8] | [9] | [10] | [11] | [12] | [16] | [17] | [18]

NCc1ccc(S(N)(=O)=O)cc1
inactive: [1] | [2] | [3] | [4] | [5] | [6] | [7] | [8] | [9] | [10] | [11] | [13] | [16] | [17] | [18]

CC(=O)OC(C)=O
inactive: [1] | [2] | [3] | [4] | [5] | [6] | [9] | [10] | [11] | [12] | [13] | [14] | [15] | [16] | [17] | [18]

Cc1c(NC(=O)c2cccnc2)c(=O)n(-c2ccccc2)n1C
inactive: [1] | [2] | [3] | [4] | [5] | [6] | [9] | [10] | [11] | [20] | [12] | [13] | [14] | [16] | [17] | [18]

CCCCCCC1(C)CCC(=O)O1 (centres undefined)
inactive: [1] | [2] | [3] | [4] | [5] | [6] | [9] | [10] | [11] | [20] | [12] | [13] | [14] | [15] | [16] | [17]

CC1OCCC1=O (centres undefined)
inactive: [1] | [2] | [3] | [4] | [5] | [6] | [8] | [9] | [10] | [11] | [12] | [13] | [14] | [15] | [16] | [17]

Cc1cccc(Cl)c1
inactive: [1] | [2] | [3] | [4] | [5] | [6] | [8] | [9] | [10] | [11] | [12] | [13] | [15] | [16] | [18]

CCCCCC(C)O (centres undefined)
inactive: [1] | [2] | [3] | [4] | [5] | [6] | [9] | [10] | [11] | [20] | [12] | [13] | [15] | [17]

CN(C)CCN(C)CCO
inactive: [1] | [2] | [3] | [4] | [5] | [6] | [8] | [9] | [10] | [11] | [20] | [13] | [14] | [15] | [16] | [17]

Nc1nc(-c2ccccc2)c(Br)c(=O)[nH]1
inactive: [1] | [2] | [3] | [4] | [5] | [6] | [9] | [10] | [19] | [11] | [20] | [12] | [13] | [14] | [15] | [16] | [18]

O=C(O)CCCCCC(=O)O
inactive: [1] | [2] | [3] | [4] | [5] | [6] | [8] | [9] | [10] | [11] | [20] | [15] | [16] | [17] | [18]

CC(CO)(CO)CO
inactive: [1] | [2] | [3] | [4] | [5] | [6] | [8] | [9] | [10] | [11] | [20] | [12] | [13] | [15] | [16] | [17] | [18]

CCCCCc1cccc(=O)o1
inactive: [1] | [2] | [3] | [4] | [5] | [6] | [8] | [9] | [10] | [11] | [20] | [12] | [14] | [15] | [16] | [17] | [18]

CC(=O)C1C(=O)C=C(C)OC1=O (centres undefined)
inactive: [1] | [2] | [3] | [4] | [5] | [6] | [8] | [9] | [11] | [15] | [16] | [17] | [18]

Cc1ccc(C)c([N+](=O)[O-])c1
inactive: [1] | [2] | [3] | [4] | [5] | [6] | [8] | [9] | [10] | [11] | [13] | [17] | [18]

CC(C)OC(=O)OCOP(=O)(CO[C@H](C)Cn1cnc2c(N)ncnc21)OCOC(=O)OC(C)C
inactive: [1] | [2] | [3] | [4] | [5] | [6] | [8] | [9] | [11] | [20] | [12] | [14] | [15] | [16] | [17]
